Test results published in PubChem BioAssay (Tox21).
Records with an inconclusive call do not appear. Where a call stands in place of a potency, no number is given. Some structures have more than one record in an assay (separate samples or runs), and their calls can disagree. Calls of active or inactive are those of the source. Unless noted, calls follow the shape of the dose curve; as a rule, active = well fitted curve in the direction sought with a large enough effect in the repeat runs; inconclusive = weak or mixed curves; inactive = no such curve, though single readings can be large; an effect the other way counts as inactive or inconclusive.

tested on: not listed separately; assay: qHTS assay to identify small molecule antagonists of the estrogen receptor alpha (ER-alpha) signaling pathway using the BG1 cell line in the presence of 0.1 nM 17-beta-estradiol - cell viability counter screen (AID 1259241); conditions: VM7Luc4E2 (BG1) viability, CellTiter-Fluor protease, 22 h, 0.1 nM estradiol agonist added; series mostly up to 92.4 µM; activity change, negative = cytotoxicity: at the top concentration; also: nearly all actives have a fitted effect of over 40% in size
Outline: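 Viability in VM7Luc4E2 cells after 22 hr compound exposure under 0.1 nM 17beta-estradiol stimulation, by CellTiter-Fluor.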
Potency is read from the fitted curve at half-maximal effect.

Compound	Potency	activity change, negative = cytotoxicity
CCCC[P+](CCCC)(CCCC)CCCC	inactive	–
Oc1ccccc1	inactive	–
C1CCC(C(CC2CCCCN2)C2CCCCC2)CC1 (configuration not stated)	–	-27.6% [at 42.5 µM] (inactive)
CN1CCC[C@H]1c1cccnc1	inactive	–
NC(=O)n1c(O)c(C(=O)c2cccs2)c2cc(Cl)ccc21	16.8 µM (active)	–
OC[C@H]1O[C@H](O[C@]2(CCl)O[C@H](CCl)[C@@H](O)[C@@H]2O)[C@H](O)[C@@H](O)[C@H]1Cl	inactive	–
CC1(C)S[C@@H]2[C@H](NC(=O)[C@H](N)c3ccccc3)C(=O)N2[C@H]1C(=O)O	inactive	–
F[B-](F)(F)F	inactive	–
Cc1ccc(S(=O)(=O)O)cc1	inactive	–
CC(=O)C(=O)O	inactive	–
C/C=C/C=C/C(=O)O	inactive	–
O=C1c2c(O)cccc2Cc2cccc(O)c21	inactive	–
CN[C@H]1CC[C@@H](c2ccc(Cl)c(Cl)c2)c2ccccc21	–	-20.1% [at 42.5 µM] (inactive)
O=C1O[C@H]([C@@H](O)CO)C(O)=C1O	inactive	–
CCCCC(CC)C(=O)O (configuration not stated)	inactive	–
C[C@](N)(Cc1ccc(O)c(O)c1)C(=O)O	inactive	–
COc1ccc(CN(CCN(C)C)c2ccccn2)cc1	inactive	–
CCN(Cc1c(F)cccc1Cl)c1c([N+](=O)[O-])cc(C(F)(F)F)cc1[N+](=O)[O-]	–	-18% (inactive)
CC(O)(P(=O)(O)O)P(=O)(O)O	inactive	–
Nc1ccc([N+](=O)[O-])cc1O	61.1 µM (active)	–
NS(=O)(=O)O	inactive	–

tested on: not listed separately; assay: qHTS assay to identify small molecule antagonists of the androgen receptor (AR) signaling pathway using the MDA cell line in the presence of 0.5 nM R1881 - cell viability counter screen (AID 1259242); conditions: MDA-kb2 viability, CellTiter-Fluor protease fluorescence, 16 h; series mostly up to 92.4 µM; viability change, negative = cytotoxic: at the top concentration; also: nearly all actives have a fitted effect of over 45% in size
Outline: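 MDA-kb2 cells (human breast carcinoma, stably carrying MMTV-luciferase reporter) were exposed to compounds with 0.5 nM R1881 (final) for 16 hr at 37C, 0% CO2; viability then read as live-cell protease fluorescence (CellTiter-Fluor, 30 min) in the same wells.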

Compound	Potency	viability change, negative = cytotoxic
COc1ccc(OC(F)(F)F)cc1CN[C@H]1CCCN[C@H]1c1ccccc1	48.6 µM (active)	–
CCCC[P+](CCCC)(CCCC)CCCC	–	-14.8% (inactive)
Oc1ccccc1	inactive	–
CC/C(=C(\c1ccccc1)c1ccc(OCCN(C)C)cc1)c1ccccc1	61.1 µM (active) [middle of 4 runs]	–
C1CCC(C(CC2CCCCN2)C2CCCCC2)CC1 (configuration not stated)	26.6 µM (active)	–
O=c1[nH]cc(F)c(=O)[nH]1	inactive	–
CN1CCC[C@H]1c1cccnc1	inactive	–
OC[C@H]1O[C@H](O[C@]2(CCl)O[C@H](CCl)[C@@H](O)[C@@H]2O)[C@H](O)[C@@H](O)[C@H]1Cl	inactive	–
Cn1c(=O)c2c(ncn2C)n(C)c1=O	inactive	–
CC1(C)S[C@@H]2[C@H](NC(=O)[C@H](N)c3ccccc3)C(=O)N2[C@H]1C(=O)O	inactive	–
F[B-](F)(F)F	inactive	–
Cc1ccc(S(=O)(=O)O)cc1	inactive	–
CC(=O)C(=O)O	inactive	–
C/C=C/C=C/C(=O)O	inactive	–
COc1cccc(O)c1O	–	-16% (inactive)
O=C1c2c(O)cccc2Cc2cccc(O)c21	inactive	–
O=C1O[C@H]([C@@H](O)CO)C(O)=C1O	inactive	–
CCCCC(CC)C(=O)O (configuration not stated)	inactive	–
C[C@](N)(Cc1ccc(O)c(O)c1)C(=O)O	inactive	–
COc1ccc(CN(CCN(C)C)c2ccccn2)cc1	inactive	–
CCN(Cc1c(F)cccc1Cl)c1c([N+](=O)[O-])cc(C(F)(F)F)cc1[N+](=O)[O-]	–	-13.3% (inactive)
CC(O)(P(=O)(O)O)P(=O)(O)O	inactive	–
NS(=O)(=O)O	inactive	–

target: Estrogen receptor (Homo sapiens) (UniProt P03372); assay: qHTS assay to identify small molecule antagonists of the estrogen receptor alpha (ER-alpha) signaling pathway using the BG1 cell line in the presence of 0.1 nM 17-beta-estradiol (AID 1259244); conditions: VM7Luc4E2 (BG1) ERE-luciferase, antagonist mode, 0.1 nM E2, 22 h; series mostly up to 92.4 µM; activity change, negative = inhibition: at the top concentration; also: nearly all actives have a fitted effect of over 50% in size
Outline: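 VM7Luc4E2 cells (endogenous full-length ER-alpha, stable 4xERE-luciferase) were grown 5 days in phenol red-free medium with charcoal-stripped FBS, then exposed 22 h at 37C to compounds plus 0.1 nM (final) 17beta-estradiol; ONE-Glo luminescence read-out.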

Chain of Estrogen receptor (Homo sapiens) (P03372 whole entry, looked up): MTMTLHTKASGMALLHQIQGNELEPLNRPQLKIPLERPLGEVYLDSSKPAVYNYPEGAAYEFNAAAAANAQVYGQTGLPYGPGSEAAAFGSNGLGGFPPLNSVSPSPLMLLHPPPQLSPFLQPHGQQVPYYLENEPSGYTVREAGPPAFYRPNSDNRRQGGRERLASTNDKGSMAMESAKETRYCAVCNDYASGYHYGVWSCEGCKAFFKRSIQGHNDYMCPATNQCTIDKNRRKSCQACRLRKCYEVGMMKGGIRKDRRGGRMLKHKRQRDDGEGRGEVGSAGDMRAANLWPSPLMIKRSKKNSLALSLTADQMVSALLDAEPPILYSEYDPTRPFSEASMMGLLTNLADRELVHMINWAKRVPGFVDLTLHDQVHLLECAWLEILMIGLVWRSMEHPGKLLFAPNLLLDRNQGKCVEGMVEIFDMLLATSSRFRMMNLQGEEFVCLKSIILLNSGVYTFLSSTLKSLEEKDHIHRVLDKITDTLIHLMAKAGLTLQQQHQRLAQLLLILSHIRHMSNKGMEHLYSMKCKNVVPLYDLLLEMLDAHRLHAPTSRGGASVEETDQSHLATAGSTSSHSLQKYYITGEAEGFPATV

Compound	Potency	activity change, negative = inhibition
O=c1[nH]cc(F)c(=O)[nH]1	12.7 µM (active) and inactive	–
NC(=O)n1c(O)c(C(=O)c2cccs2)c2cc(Cl)ccc21	13.3 µM (active)	–
Nc1ccc2c(c1)CN1C(=O)c3ccccc3C1=N2	3.26 µM (active)	–
O=C(Nc1ncc([N+](=O)[O-])s1)c1cccs1	–	-72% [at 42.5 µM] (inactive)
COc1cccc(O)c1O	–	-8.75% (inactive)
Nc1ccc([N+](=O)[O-])cc1O	–	0.033% (inactive)

tested on: not listed separately; assay: qHTS assay to identify small molecule phospholipidosis (PLD) inducers (AID 1259344; active = well fitted curve in the direction sought with a large enough effect; an effect the other way counts as inactive or inconclusive); conditions: HepG2 phospholipidosis, LipidTOX Red imaging, 24 h; series mostly up to 38.3 µM; PLD induction: at the top concentration
Outline: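 HepG2 cells grown on collagen I take up LipidTOX Red while exposed to compound for 24 h; after fixation they are imaged at 20x and pit metrics are extracted.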

Compound	PLD induction	Potency
Oc1ccccc1	0.811% [at 7.66 µM] (inactive)	–
CC/C(=C(\c1ccccc1)c1ccc(OCCN(C)C)cc1)c1ccccc1	–	11.2 µM (active)
C1CCC(C(CC2CCCCN2)C2CCCCC2)CC1 (configuration not stated)	14.1% (inactive)	–
O=c1[nH]cc(F)c(=O)[nH]1	2.35% (inactive)	–
Nc1ccc(O)c([N+](=O)[O-])c1	-2.45% [at 78.4 µM] (inactive)	–
NC(=O)n1c(O)c(C(=O)c2cccs2)c2cc(Cl)ccc21	-0.641% (inactive)	–
Cn1c(=O)c2c(ncn2C)n(C)c1=O	-1.22% (inactive)	–
O=C(Nc1ncc([N+](=O)[O-])s1)c1cccs1	-0.888% (inactive)	–
C/C=C/C=C/C(=O)O	0.758% (inactive)	–
O=C1c2c(O)cccc2Cc2cccc(O)c21	2.33% (inactive)	–
CN[C@H]1CC[C@@H](c2ccc(Cl)c(Cl)c2)c2ccccc21	–	2.82 µM (active)
O=C1O[C@H]([C@@H](O)CO)C(O)=C1O	–	inactive
C[C@](N)(Cc1ccc(O)c(O)c1)C(=O)O	-1.36% (inactive)	–
COc1ccc(CN(CCN(C)C)c2ccccn2)cc1	3.6% (inactive)	–
CC(O)(P(=O)(O)O)P(=O)(O)O	3.3% (inactive)	–
Nc1ccc([N+](=O)[O-])cc1O	-2.79% [at 78.4 µM] (inactive)	–

tested on: not listed separately; assay: qHTS assay to identify small molecule HDAC inhibitors (AID 1259364); conditions: HCT-116 HDAC-Glo I/II luminescence, 2 h; series mostly up to 92.4 µM; activity change, negative = inhibition: at the top concentration; also: nearly all actives have a fitted effect of over 45% in size; as to activity change, negative = inhibition: top concentration of the series differs between compounds
Outline: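 Wild-type HCT-116 cells were plated overnight, exposed to compounds for 2 h at 37 °C, then given HDAC-Glo class I/II luminogenic reagent for 30 min at room temperature before luminescence was read.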

Compound	activity change, negative = inhibition	Potency
COc1ccc(OC(F)(F)F)cc1CN[C@H]1CCCN[C@H]1c1ccccc1	-6.5% (inactive)	–
CCCC[P+](CCCC)(CCCC)CCCC	–	inactive
CC/C(=C(\c1ccccc1)c1ccc(OCCN(C)C)cc1)c1ccccc1	–	inactive
CN1CCC[C@H]1c1cccnc1	–	inactive
NC(=O)n1c(O)c(C(=O)c2cccs2)c2cc(Cl)ccc21	-1.89% [at 42.5 µM] (inactive)	–
OC[C@H]1O[C@H](O[C@]2(CCl)O[C@H](CCl)[C@@H](O)[C@@H]2O)[C@H](O)[C@@H](O)[C@H]1Cl	–	inactive
Nc1ccc2c(c1)CN1C(=O)c3ccccc3C1=N2	–	326 nM (active)
O=C(Nc1ncc([N+](=O)[O-])s1)c1cccs1	–	422 nM (active)
Cc1ccc(S(=O)(=O)O)cc1	–	inactive
CC(=O)C(=O)O	–	inactive
NS(=O)(=O)O	–	inactive
